Compounds without any hit were thinned out: in the full panel of roughly 83,000, 20% have a hit.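 Compound tested at a single concentration for 48 hours in 96-well plates; a percent growth value below 10 was scored as active.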 Unmarked numbers belong to inactive results. Calls of active or inactive are those of the source.
Legend:
Experiment in all cases: NCI-60 one-dose screen, 48 h (100 = growth as untreated, 0 = no growth, -100 = all killed)
Conditions in all cases: 10 µM unless noted
[1] = test system: NCI-H23 lung
[2] = test system: NCI-H226 lung
[3] = test system: NCI-H322M lung
[4] = test system: HOP-62 NSCLC
[5] = test system: NCI-H460 lung
[6] = test system: HOP-92 NSCLC
[7] = test system: NCI-H522 lung
[8] = test system: A549/ATCC NSCLC
[9] = test system: 786-0 renal
[10] = test system: COLO 205 colon

Structure (SMILES): O=C(CSc1nc2ccc([N+](=O)[O-])cc2[nH]1)Nc1ccc([N+](=O)[O-])cc1
- growth [1]: 0.139% (active)
- growth [2]: 6.55% (active)
- growth [3]: 43.9%
- growth [4]: 36.2%
- growth [5]: 15.4%
- growth [6]: -26.8% (active)
- growth [7]: -3.09% (active)
- growth [8]: 24.4%
- growth [9]: 24.1%
- growth [10]: 21.4%

Structure (SMILES): CCSc1nc2scc(C)c2c(=O)[nH]1
- growth [1]: 95.1%
- growth [2]: 99.2%
- growth [3]: 104%
- growth [4]: 106%
- growth [5]: 102%
- growth [6]: 101%
- growth [7]: 94.6%
- growth [8]: 99.2%
- growth [9]: 94%
- growth [10]: 111%

Structure (SMILES): CC(C)COc1nc2c(c(=O)n(C)c(=O)n2C)n1C
- growth [1]: 98.5%
- growth [2]: 94.5%
- growth [3]: 105%
- growth [4]: 99%
- growth [5]: 105%
- growth [6]: 93.7%
- growth [7]: 101%
- growth [8]: 106%
- growth [9]: 104%
- growth [10]: 109%

Structure (SMILES): O=C(N/N=C/c1ccc(Cl)cc1)c1[nH]c2ccc(Cl)cc2c1-c1ccccc1
- growth [1]: 42.1%
- growth [2]: 10.9%
- growth [3]: 37.6%
- growth [4]: 23.9%
- growth [5]: 4.43% (active)
- growth [6]: -7.26% (active)
- growth [7]: -32% (active)
- growth [8]: 42.9%
- growth [9]: 22.1%
- growth [10]: -72.4% (active)

Structure (SMILES): CN1C(=O)/C(=C\c2c(Cl)cccc2Cl)c2ccccc21
- growth [1]: 90.7%
- growth [2]: 100%
- growth [3]: 96.5%
- growth [4]: 86.5%
- growth [5]: 103%
- growth [6]: 83.4%
- growth [7]: 83.3%
- growth [8]: 88%
- growth [9]: 84.3%
- growth [10]: 113%

Structure (SMILES): CCCCCOC(=O)c1c(C)[nH]c(/C=C2\N=C(c3ccc[nH]3)C=C2OC)c1C
- growth [1]: -59.1% (active)
- growth [2]: -74.8% (active)
- growth [3]: -17.8% (active)
- growth [4]: -17.8% (active)
- growth [5]: 4.97% (active)
- growth [6]: -20.5% (active)
- growth [7]: -56.7% (active)
- growth [8]: -1.61% (active)
- growth [9]: -16.9% (active)
- growth [10]: -88.2% (active)

Structure (SMILES): CC(O)(c1ccccc1)C(c1ccccc1)C1CCCCN1 (stereo not given)
- growth [1]: 107%
- growth [2]: 102%
- growth [3]: 88.5%
- growth [4]: 99.3%
- growth [5]: 103%
- growth [6]: 90.3%
- growth [7]: 95.1%
- growth [8]: 88.1%
- growth [9]: 103%
- growth [10]: 103%

Structure (SMILES): CCCCNC(=O)CC1=C(C)/C(=C/c2[nH]c(-c3ccc[nH]3)cc2OC)N=C1C
- growth [1]: 48.6%
- growth [2]: 36.7%
- growth [3]: 50%
- growth [4]: 50.5%
- growth [5]: 7.8% (active)
- growth [6]: -19.8% (active)
- growth [7]: 17%
- growth [8]: 12.4%
- growth [9]: 16.1%
- growth [10]: 17.2%

Structure (SMILES): COC(=O)/C=C1/SC(=Nc2ccc(C(F)(F)F)cc2)N(CCc2c[nH]c3ccc(O)cc23)C1=O
- growth [1]: 18.6%
- growth [2]: 1.54% (active)
- growth [3]: 6.96% (active)
- growth [4]: -26.6% (active)
- growth [5]: -60% (active)
- growth [6]: -54% (active)
- growth [7]: -40.6% (active)
- growth [8]: 18.1%
- growth [9]: -59.5% (active)
- growth [10]: -58.9% (active)

Structure (SMILES): Ic1ccc(OCCCCn2ccnc2)cc1
- growth [1]: 66.6%
- growth [2]: 80.5%
- growth [3]: 85.3%
- growth [4]: 72.3%
- growth [5]: 92.5%
- growth [6]: 34.7%
- growth [7]: 67.4%
- growth [8]: 78.1%
- growth [9]: 83.7%
- growth [10]: 29.3%

Structure (SMILES): COCCOc1cc2ncnc(N3CCN(c4cc(S(C)(=O)=O)c(C)cc4Cl)CC3)c2cc1OCCOC
- growth [1]: 81.9%
- growth [2]: 81.4%
- growth [3]: 105%
- growth [4]: 100%
- growth [5]: 102%
- growth [6]: 53.3%
- growth [7]: 90.6%
- growth [8]: 90.6%
- growth [9]: 105%
- growth [10]: 97.1%

Structure (SMILES): O=C(/C=C/c1ccccc1)Nc1ncc(Cc2ccccc2Cl)s1
- growth [1]: 51.8%
- growth [2]: 48.6%
- growth [3]: 33.8%
- growth [4]: 18.9%
- growth [5]: 14.1%
- growth [6]: 65.1%
- growth [7]: -11.2% (active)
- growth [8]: 30.8%
- growth [9]: 45.7%
- growth [10]: 2.14% (active)

Structure (SMILES): Cc1ccc2c(n1)C(=O)C(Br)=C(C1CCCC1)C2=O
- growth [1]: 92.4%
- growth [2]: 94.3%
- growth [3]: 100%
- growth [4]: 84%
- growth [5]: 110%
- growth [6]: 98.4%
- growth [7]: 83.6%
- growth [8]: 94.4%
- growth [9]: 101%
- growth [10]: 52%

Structure (SMILES): CC1OC(n2c3ccccc3c3c4c(c5c6ccccc6[nH]c5c32)C(=O)N(CCN2CCCC2)C4=O)CC(O)C1O (stereo not given)
- growth [1]: 41%
- growth [2]: 43.1%
- growth [3]: 58.2%
- growth [4]: 35.2%
- growth [5]: -61.3% (active)
- growth [6]: 86.6%
- growth [7]: 24.5%
- growth [8]: 15.3%
- growth [9]: 18%
- growth [10]: 24.8%

Structure (SMILES): CC(=O)n1nc(C(=O)OC(C)(C)c2ccccc2)c2ccccc21
- growth [1]: 94.2%
- growth [2]: 85.7%
- growth [3]: 87.9%
- growth [4]: 97.3%
- growth [5]: 100%
- growth [6]: 94.1%
- growth [7]: 85.5%
- growth [8]: 91.8%
- growth [9]: 96.8%
- growth [10]: 107%

Structure (SMILES): Cc1ccc(/C=C2\COc3ccc(O)cc3C2=O)cc1
- growth [1]: 94.7%
- growth [2]: 97.3%
- growth [3]: 99.6%
- growth [4]: 103%
- growth [5]: 100%
- growth [6]: 97.4%
- growth [7]: 4.44% (active)
- growth [8]: 89.7%
- growth [9]: 86.7%
- growth [10]: 94.3%

Structure (SMILES): CN(C)Cc1ccc(O)c(C(=O)O)c1
- growth [1]: 104%
- growth [2]: 108%
- growth [3]: 109%
- growth [4]: 106%
- growth [5]: 105%
- growth [6]: 95.5%
- growth [7]: 102%
- growth [8]: 109%
- growth [9]: 107%
- growth [10]: 117%

Structure (SMILES): CCOC(=O)c1c2c(n3cccc(F)c13)C(=O)c1ncccc1C2=O
- growth [1]: -0.249% (active)
- growth [2]: -6.38% (active)
- growth [3]: 6.61% (active)
- growth [4]: -37.4% (active)
- growth [5]: -22.1% (active)
- growth [6]: 38.5%
- growth [7]: 1.44% (active)
- growth [8]: -9.79% (active)
- growth [9]: -17.3% (active)
- growth [10]: 7.04% (active)

Structure (SMILES): COCCNC(=O)Nc1ccc2nc(-c3cccs3)c(-c3cccs3)nc2c1
- growth [1]: 90%
- growth [2]: 92.8%
- growth [3]: 98.6%
- growth [4]: 101%
- growth [5]: 88.7%
- growth [6]: 80.8%
- growth [7]: 76.6%
- growth [8]: 87.5%
- growth [9]: 96.9%
- growth [10]: 107%

Structure (SMILES): Cc1cc(N2CCN(CC(=O)Nc3ccc4c(ccn4C)c3)CC2)nc(N2CCCCCC2)n1
- growth [1]: 99.9%
- growth [2]: 97.9%
- growth [3]: 92.9%
- growth [4]: 80.2%
- growth [5]: 101%
- growth [6]: 60.5%
- growth [7]: 73.3%
- growth [8]: 85.3%
- growth [9]: 93.8%
- growth [10]: 81.1%

Structure (SMILES): O=C(CN1C(=O)S/C(=C\C(Cl)=C\c2ccccc2)C1=O)NCCc1ccc(O)cc1
- growth [1]: 40.2%
- growth [2]: 60.1%
- growth [3]: 75.2%
- growth [4]: 43%
- growth [5]: 45.7%
- growth [6]: 15.6%
- growth [7]: -6.49% (active)
- growth [8]: 48.8%
- growth [9]: -17.9% (active)
- growth [10]: 13.7%

Structure (SMILES): Cc1ccc(C(=O)c2ccc(CC(=O)N/N=C/c3ccccc3O)n2C)cc1
- growth [1]: 82.9%
- growth [2]: 97%
- growth [3]: 78.9%
- growth [4]: 76%
- growth [5]: 76.6%
- growth [6]: 98.6%
- growth [7]: 75.2%
- growth [8]: 86.1%
- growth [9]: 96.8%
- growth [10]: 101%

Structure (SMILES): C=CCn1c(C)nc2ccc(Nc3nc(Nc4ccc5nc(C)n(CC=C)c5c4)c4ccccc4n3)cc21
- growth [1]: 32.8%
- growth [2]: 67.4%
- growth [3]: -13.4% (active)
- growth [4]: -61.5% (active)
- growth [5]: -69.5% (active)
- growth [6]: 43.2%
- growth [7]: -90.7% (active)
- growth [8]: -83.1% (active)
- growth [9]: -93.8% (active)
- growth [10]: -92.3% (active)

Structure (SMILES): CCOC(=O)c1cc(C(=O)c2cc(OC)c(OC)c(OC)c2)n2ncccc12
- growth [1]: 38%
- growth [2]: 29.6%
- growth [3]: 48.1%
- growth [4]: 32.2%
- growth [5]: 10.3%
- growth [6]: 73.6%
- growth [7]: 34.8%
- growth [8]: 24.1%
- growth [9]: 26.5%
- growth [10]: -24.7% (active)

Structure (SMILES): Cc1cn(-c2cc(NC(=O)c3cncc(C#Cc4cnc(N)c5ncccc45)c3)cc(C(F)(F)F)c2)cn1
- growth [1]: 43.5%
- growth [2]: 45.7%
- growth [3]: 83.4%
- growth [4]: 70.9%
- growth [5]: 71.2%
- growth [6]: 43.3%
- growth [7]: 52.2%
- growth [8]: 88.1%
- growth [9]: 71.6%
- growth [10]: 28.4%

Reference: PubChem BioAssay (NCI)
